Test results as given in PubChem BioAssay (NCI).
About 83,000 compounds went through this panel and 20% of them were active in at least one assay; those are over-represented in the sample as a whole.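 Note: values are percent growth. 100 is the growth of untreated cells, values between 100 and 0 indicate rising inhibition; between -100 and 0 indicates cell death.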 Unmarked numbers belong to inactive results. Calls of active or inactive are those of the source. How the source made its calls: active means growth percent below 10; inactive means the rest.

Test system: SF-539 CNS
Assay: NCI-60 one-dose screen, 48 h (100 = growth as untreated, 0 = no growth, -100 = all killed)
Details: 10 µM unless noted

Compound	growth
C/C(=N\N=C1/C(=O)Nc2ccc(Cl)cc21)c1ccc2c(c1)Nc1ccccc1S2	3.26% (active)
CCCSc1nc(NCCc2c[nH]c3ccccc23)c(C#N)c(-c2ccc(F)cc2)n1	44.7%
COc1cc(C2CC(c3cc(OC)c(OC)c(OC)c3)=NN2C(C)=O)ccc1OCc1ccccc1 (centres undefined)	51.7%
Cc1cc2c(cc1Cl)C(=O)/C(=C/c1ccccc1)O2	-98.5% (active)
COc1ccc2[nH]cc(-c3nc(N)nnc3-c3cn(C)c4ncccc34)c2c1	50.2%
Cc1ccc(C(=O)CSc2nc3ccc(F)cc3c(=O)n2-c2ccc(Cl)cc2)cc1	2.03% (active)
CCCCSc1nc(NCCc2c[nH]c3ccccc23)c(C#N)c(-c2ccccc2)n1	46.6%
Cn1cc(-c2nc(N)nnc2-c2c[nH]c3ccc(Br)cc23)c2cccnc21	20.1%
CN(C)CCOc1ccc(C(=O)C2[C@H](c3ccc(Cl)cc3)[C@@H](c3ccccc3)NC23C(=O)Nc2ccc(Br)cc23)cc1 (some centres undefined)	13%
CN1CCN(/C(=N\c2sc(-c3ccccc3)nc2-c2ccccc2)c2ccccc2)CC1	76%
CCCSc1nc(NCCc2c[nH]c3ccccc23)c(C#N)c(-c2ccccc2)n1	66.2%
CCN(CC)c1ccnc(CNCCSC(c2ccccc2)(c2ccccc2)c2ccc(OC)cc2)c1	-95.8% (active)
COc1cc2oc(-c3cccc(C(=O)Nc4cccc([N+](=O)[O-])c4)c3)cc(=O)c2c(OC)c1OC	3.56% (active)
O=C(COc1ccc(NC(=O)Nc2ccc(Cl)c(Cl)c2)cc1)N=Nc1c(O)[nH]c2ccc([N+](=O)[O-])cc12	1.4% (active)
COc1cc(-c2nc3cc(Cl)c(Cl)cc3[nH]2)ccc1OCc1nnc(-c2cccs2)o1	104%
CCCCCCCCc1ccc(C(=O)Nc2ccc(C)cc2C(=O)O)cc1C	99.1%
CCOP(=O)(OCCCl)c1nc(-c2ccc(C)cc2)oc1NCc1ccccc1 (centres undefined)	87.2%

Compound	growth
NS(=O)(=O)c1ccc(N=Nc2c(O)n(CC(=O)Nc3ccccc3)c3ccccc23)cc1	-27.2% (active)
CC1(C)CC[C@]2(C(=O)Nc3ccccc3)CC[C@]3(C)C(=CCC4[C@@]5(C)C[C@@H](O)[C@H](O)[C@@](C)(CO)C5CC[C@]43C)C2C1 (some centres undefined)	63%
COc1ccccc1C(=O)NN1C(=O)/C(=C/C2=Cc3ccccc3OC2)SC1=S	95.4%
COc1ccc(NC(=O)[C@H](CO)NC(=O)OC(C)(C)C)cc1C(=O)Nc1cccc(C2CC(=O)c3c(cc(OC)c(OC)c3OC)O2)c1 (some centres undefined)	79.1%
COc1ccc(C2(SCCNCc3cc(N(C)C)ccn3)c3ccccc3C=Cc3ccccc32)cc1	-67.7% (active)
COc1ccc2[nH]c(O)c(N=NC(=O)COc3ccc(NC(=O)Nc4ccccc4)cc3)c2c1	-22.7% (active)
COc1cc(/C=C/C(=O)c2ccc(C)cc2)ccc1Oc1nc(Nc2ccc(F)cc2)nc(N(C)C)n1	-31.9% (active)
CCN(CC)CCOc1ccc(Nc2ncc3cc(-c4ccc(O)c(C#N)c4)c(=O)n(C)c3n2)cc1	62.2%
CC(/C=C1\SC(=S)N(CCCC(=O)NC(CC(C)C)C(=O)O)C1=O)=C\c1ccccc1 (centres undefined)	96%
COc1cc2c(c(OC)c1OC)C(=O)CC(c1cccc(NC(=O)c3cc(N)ccc3Cl)c1)O2 (centres undefined)	56.6%
CC(=O)OC[C@@]1(C)C2CC[C@]3(C)C(CC=C4C5CC(C)(C)CC[C@]5(C(=O)Nc5cccc(C)c5)CC[C@]43C)[C@@]2(C)C[C@@H](OC(C)=O)[C@@H]1OC(C)=O (some centres undefined)	42%
CCCCc1c(Nn2cnnn2)no[n+]1[O-]	57%
CC(C)Sc1nc(NCCc2c[nH]c3ccccc23)c(C#N)c(-c2ccc(F)cc2)n1	40.1%
C=C1CCC2C3(C)COC(c4ccc(F)cc4)OC3CCC2(C)C1CC(O)C1=CCOC1=O (centres undefined)	56.3%
NS(=O)(=O)c1ccc(N=Nc2c(O)n(CC(=O)Nc3ccccc3Cl)c3ccccc23)cc1	-10% (active)
Cc1ccccc1[C@H]1C(C(=O)c2ccc(Cl)cc2)C2(N[C@@H]1c1ccccc1)C(=O)Nc1ccc(Cl)cc12 (some centres undefined)	-58.1% (active)
CCCCCCCCc1ccc(S(=O)(=O)Nc2ccc(CC)cc2C(=O)O)cc1	101%
